In the supplement of paper PMC11417369:
The full ranking holds about 25,000 sequences; the median of “ln(normalized median fluorescence intensity)” is about 7.1, and the highest 2% start at about 10. Only a selection was taken, and the highest values are over-represented in it overall.

These sequences were tested on PfSIP2 AP2 domain 1 (GST-tagged) (assay: gcPBM binding intensity (ln(normalized median fluorescence intensity)); higher = stronger DNA binding).
Method in brief: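 In this array assay, P. falciparum DNA-binding domains with a GST tag, expressed in E. coli, were applied for 1 h to primer-extended double-stranded 36-bp intergenic genomic probes and negative controls on an Agilent 4 × 180k array. Bound protein was visualised with Alexa488 anti-GST antibody at 488 nm. Binding intensity is the highest Masliner-normalised natural-log median intensity across replicate spots of either probe orientation.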
In the case of “CACCCGCACGTATTTGCACACATTGCCACGTAATTA [CACACA_site5786]”, the “gcPBM binding intensity (ln)” value is reported as 7.76.
“TTATTTATGATATATACACACTAACATTATTTATCC [CACACA_site6720]” was tested, and the “gcPBM binding intensity (ln)” value was 6.95.
In the case of “TTAAAAAAGTAATTAACACACAATAATGTAATGCAT [CACACA_site4176]”, the “gcPBM binding intensity (ln)” value is reported as 6.72.
For TTCATATTCGATAAAGTGCATTAATTTTATTTATCA, the “gcPBM binding intensity (ln)” value was 8.36.
ACATATAAATATTGTGTGCACACACATAATATATAT was tested, and the “gcPBM binding intensity (ln)” value was 8.29.
“TAATATATTAAAAATAGTACATAAGAAAAATAAGTA [XGTACX_site7957]” was tested, and the “gcPBM binding intensity (ln)” value was 7.11.
In the case of “ATATATTGCACTTTTTGTACATAATGAAAAATTTTT [XGTACX_site8223]”, the “gcPBM binding intensity (ln)” value is reported as 8.1.
With “AAAATAAATAAATATACACACCATATATATATTTTT [CACACA_site5573]” the “gcPBM binding intensity (ln)” value was 6.88.
In the case of “AAAAAAAAAAAATAAAGTACTAAATAATACATTATA [XGTACX_site6203]”, the “gcPBM binding intensity (ln)” value is reported as 7.02.
For “CACATATATATGTGTGCATGTTGTATTATATATTTA [TGCATGCA_site632]”, the “gcPBM binding intensity (ln)” value was 8.48.
“TTTATTAATAATTATACACACATATAAAATGAATAA [CACACA_site1359]” was tested, and the “gcPBM binding intensity (ln)” value was 7.01.
In the case of “ATAAAAATTGATTATACACACGCGCCCAGACAACAA [CACACA_site5870]”, the “gcPBM binding intensity (ln)” value is reported as 7.24.
With “ACCCATTGCTCACGTGCACACATAGAAAAATAATTC [CACACA_site4389]” the “gcPBM binding intensity (ln)” value was 10.1.
In the case of “AATATATAAACACGTACACACACATATATGTATATA [CACACA_site9168]”, the “gcPBM binding intensity (ln)” value is reported as 7.39.
“AATAAATATCAATACACACACACAAAAGTGAATAAA [CACACA_site3763]” was tested, and the “gcPBM binding intensity (ln)” value was 6.99.
For “AATTTAATATAATGCACACATAAAAAAAAAAAAAAA [CACACA_site123]”, the “gcPBM binding intensity (ln)” value was 7.42.
For “GGAAAATTATCAATAGCATGCAAAATGTGAATATTA [TGCATGCA_site901]”, the “gcPBM binding intensity (ln)” value was 6.83.
With TTTTTTTTTTTTGAGGTGCATATATCAGATCAATAT the “gcPBM binding intensity (ln)” value was 10.6.
In the case of “AAAAAAAAAATATTTGAACACACGAGGATATATAAA [CACACA_site139]”, the “gcPBM binding intensity (ln)” value is reported as 6.89.
With “AAAAATAAATATATATGTACACATATGTATACAATA [XGTACX_site4692]” the “gcPBM binding intensity (ln)” value was 7.03.
For “TTATTTTTAATATCGGTGCAACAAAAAGGAAAAGAT [GTGCAC_site9482]”, the “gcPBM binding intensity (ln)” value was 9.64.
With “AAAATACATGGACACACACACACACCGATATATATA [CACACA_site5885]” the “gcPBM binding intensity (ln)” value was 7.4.
In the case of “AACAAGTTGCATGGTGCACACATGTATTTATATCTA [CACACA_site5414]”, the “gcPBM binding intensity (ln)” value is reported as 11.8.
With “TATATATATTAGTGTGCACACTTTTTATTTTTATCC [CACACA_site8506]” the “gcPBM binding intensity (ln)” value was 8.6.
In the case of “GAAAATAAAATAAATGCATGTAAATTTAATGTAATG [TGCATGCA_site996]”, the “gcPBM binding intensity (ln)” value is reported as 6.87.
“AAACAAAAAAGAAACACACACTAATTAAATTTTCTT [CACACA_site4746]” was tested, and the “gcPBM binding intensity (ln)” value was 6.74.
For “ATATAAATGATATGTACACACATTTATATATATAAA [CACACA_site3475]”, the “gcPBM binding intensity (ln)” value was 7.04.
For “TTTATATTTAAATATATATGAGAAAACACAAAATAT [TGCATGCA_negctrl_site211]”, the “gcPBM binding intensity (ln)” value was 7.34.
With “ATATTATATATATACACACACACATGCATGCACATA [CACACA_site7917]” the “gcPBM binding intensity (ln)” value was 8.98.
For “TTTTGTAGTTTATAAATAAAAGAGAATATGGTGCTT [CACACA_negctrl_site413]”, the “gcPBM binding intensity (ln)” value was 7.7.
“TATGATACATAAATATGTACGTATAATATATATTTA [XGTACX_site7002]” was tested, and the “gcPBM binding intensity (ln)” value was 6.96.
In the case of “TATATATATATATATGTGCACTGAAAGAATTATACA [GTGCAC_site9586]”, the “gcPBM binding intensity (ln)” value is reported as 10.3.
For “AAAATGAAGAAGTGCACACATATATATATTTATATA [CACACA_site507]”, the “gcPBM binding intensity (ln)” value was 10.7.
In the case of “ATACACACAGCCTAAACATGCATATAGAAAAAAGAA [TGCATGCA_site1028]”, the “gcPBM binding intensity (ln)” value is reported as 7.4.
In the case of TCGAATATCTTATAGGTGCATCATAAATACATATGT, the “gcPBM binding intensity (ln)” value is reported as 10.8.
With “ATAAAAAGGAGACACACACACACACGCATATTTATA [CACACA_site6551]” the “gcPBM binding intensity (ln)” value was 7.08.
With “TACTTATTTGATTGGGTGCATATATATAGTATGTAT [GTGCAC_site9845]” the “gcPBM binding intensity (ln)” value was 10.6.
For “AAATAAAAGATATTTTTACACACTTTTGATGAGATC [CACACA_site9000]”, the “gcPBM binding intensity (ln)” value was 6.75.
“AGGAGGATATTACACAGTACCCAGGAAATCTACGGA [XGTACX_site4878]” was tested, and the “gcPBM binding intensity (ln)” value was 6.82.
With “AGTAATAGTTTGTGCACACTCAAGTATATCATATAT [CACACA_site4034]” the “gcPBM binding intensity (ln)” value was 9.56.
In the case of “TATAAATACATACGTACACACAAATATTAAAATATA [CACACA_site5129]”, the “gcPBM binding intensity (ln)” value is reported as 7.35.
For “ATACTATTATATATATGTACATATATATGATGCTCT [XGTACX_site1771]”, the “gcPBM binding intensity (ln)” value was 7.22.
For “ACATATGGCACATATGTACACACGTATAGATAATAT [CACACA_site2024]”, the “gcPBM binding intensity (ln)” value was 7.19.
With “TGAATATTCATATGCACACAAATTAATATACATAAT [CACACA_site442]” the “gcPBM binding intensity (ln)” value was 7.03.
With ATACAGTTGCATATGGTGCACGAATAATACACCTAT the “gcPBM binding intensity (ln)” value was 11.3.
For “ATATATATTTTAATAACACACATATATTATATTATA [CACACA_site4387]”, the “gcPBM binding intensity (ln)” value was 7.06.
In the case of TTTTTTTTGATTTGTTTGCACTTATTTCCACAATAA, the “gcPBM binding intensity (ln)” value is reported as 8.23.
For “TATAAAACGGATGAACAACAAATCATATGGCACAAA [TGCATGCA_negctrl_site608]”, the “gcPBM binding intensity (ln)” value was 7.23.
For “TTAACAAAATTTCCGTGTACGTAAATAAGAACATAG [XGTACX_site7200]”, the “gcPBM binding intensity (ln)” value was 7.25.
In the case of “TAAATTATAACGTGCACACATATTTAAAATGAAATG [CACACA_site2820]”, the “gcPBM binding intensity (ln)” value is reported as 10.3.
AATAAATTCATGATAGTGCAAAAATTATTTTTGTTA was tested, and the “gcPBM binding intensity (ln)” value was 8.49.
For “TTTTTTTTTTTTTTGGTGCAGTTCACATATTATATA [GTGCAC_site9996]”, the “gcPBM binding intensity (ln)” value was 9.48.
“ATAAATTTTTAAAAATATGAATTATGTAATTTGTGA [CACACA_negctrl_site1621]” was tested, and the “gcPBM binding intensity (ln)” value was 6.92.
With “TACATACATATATTATGTACATATTTTATTTTTATT [XGTACX_site1642]” the “gcPBM binding intensity (ln)” value was 7.08.
“AATAGTCGGGTGCATACACACCTTAAATATAATATA [CACACA_site8271]” was tested, and the “gcPBM binding intensity (ln)” value was 11.3.
With “GTATTATATATATAGGTGCATATATATATATAAATA [GTGCAC_site9787]” the “gcPBM binding intensity (ln)” value was 10.8.
In the case of “AATCCTTCATATGTAGTGCATATTAACAAAATAAAA [GTGCAC_site9500]”, the “gcPBM binding intensity (ln)” value is reported as 8.78.
“ATAATGTAAAAGTAAACACACACATATATATATACA [CACACA_site8793]” was tested, and the “gcPBM binding intensity (ln)” value was 7.06.
